# Hits are enriched below; roughly 7.8% of the tested compounds scored in any of these assays.
# VACV mCherry inh: inhibitors of vaccinia virus infection (mCherry reporter signal). Vaccinia virus mCherry reporter infection, fluorescence. Potency, µM (doses to about 36.5 µM), without a hit: at the highest dose activity change, negative = inhibition, usual class: inhibitors. 310,000 compounds, 0.63% hits. AID 720579; calls by dose curve; tested in A549 cells; also: potency is read from the fitted curve at half-maximal effect; nearly all actives have a fitted effect of over 35% in size
# MARV entry inh: blocks Marburg virus binding to or entry into cells. 300,000 compounds, 1.8% hits. Potency, µM (series often up to 37.8 µM), without a hit: at the highest dose activity change, negative = inhibition, hits mostly inhibitors. Marburg virus pseudotyped entry inhibition, cell reporter; calls by dose curve; tested in HEK293 cells; also: potency is read from the fitted curve at half-maximal effect
# HCV inh: inhibitors of hepatitis C virus infection. Huh7.5.1 HCVcc-Cre infection, luciferase reporter, 44 h. Potency, µM (titrated, usually from 41.8 µM), without a hit: top-dose activity change, negative = inhibition, most hits filed as inhibitors. 340,000 compounds, 3.4% hits. AID 651820; active = well fitted inhibition curve with a large enough effect; inconclusive = small, poorly fitted or top-dose-only effect, or another doubt; inactive = no such curve, though single readings can be large or run the other way; also: potency is read from the fitted curve at half-maximal effect
#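 After 44 h co-culture of compound, cells and HCVcc-Cre (~0.5 moi), substrate is added for 15 min at room temperature and luciferase measured over 15 sec. Cells were seeded at 1,000/well and pre-cultured 4 h.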
# Vaccinia Venus: vaccinia inhibition (Venus reporter). Vaccinia virus Venus reporter expression, fluorescence. 330,000 compounds, 0.46% hits. Potency, µM (top dose mostly 36.5 µM), for the others: at the highest dose activity change, negative = inhibition, actives largely listed as inhibitors. AID 720580; calls by dose curve; tested in A549 cells; also: potency is read from the fitted curve at half-maximal effect; nearly all actives have a fitted effect of over 30% in size
# Lassa entry inh: blocks Lassa virus binding to or entry into cells; Lassa virus pseudotype entry inhibition, cell reporter; Potency, µM (titrated, usually from 37.9 µM), without a hit: at the top dose activity change, negative = inhibition, usual class: inhibitors; 300,000 compounds, 1.2% hits; AID 540256; calls by dose curve; tested in HEK293 cells; also: potency is read from the fitted curve at half-maximal effect; nearly all actives have a fitted effect of over 50% in size
# HCMV inh: blocks human cytomegalovirus replication | HFF cells, HCMV-luciferase reporter, 72 h; hits give low values | activity change, negative = inhibition, % at 57.5 µM | 410,000 compounds, 4.5% hits | AID 1259415; in the data active = activity change below about -60%; inconclusive = no clear call, values can overlap the other calls; inactive = above about -39%
#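 Cell-based, HFFs, 1000 cells/well, 16 h 37C; cpds in DMSO + HCMV-luc, MOI 1 PFU/cell; 72 h 37C; OneGlo luminescence after 5 min RT; norm. to buffer vs Salinomycin 10uM.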
# * hit, by the source's call; i = inactive; ? = inconclusive; . = no result shown; [ ] = remark or other dose. % is scaled to controls: 0 for no effect and ±100 for the full control effect.
SMILES,VACV mCherry inh,MARV entry inh,HCV inh,Vaccinia Venus,Lassa entry inh,HCMV inh
COc1ccc(CNC(=O)c2cccc3c(-c4cccnc4)coc23)cc1OC,-26%,.,.,?,.,-86*
O=C(O)c1ccccc1Nc1ccccc1C(=O)O,.,8%,1%,.,2%,23
COc1ccc(-n2nnc(C(=O)Nc3ccccc3F)c2N)cc1,-2%,?,.,8%,-4%[46.1 µM],77
Oc1ccc(Br)cc1-c1cc(-c2ccccc2Cl)[nH]n1,?,.,7.9µM*,-28%,.,0
COc1ccc(-c2csc3ncnc(N4CCN(c5ccccc5)CC4)c23)cc1,-20%,?,?,-17%,?,-30
Cc1ccc(C)n1-c1nnc(N2CCC(C(=O)Nc3ccccc3Br)CC2)s1,-10%,4%[46.1 µM],.,-12%,-2%[46.1 µM],-31
Cn1c(=NC(=O)CS(=O)(=O)c2ccccc2)sc2cc([N+](=O)[O-])ccc21,-4%,6%[46.1 µM],-12%,-11%,-2%,-87*
CC(=O)Nc1ccc(NC(=O)C2CC(=O)N(Cc3ccccc3)C2)cc1 (stereo not drawn),i,3%[46.1 µM],0%,-10%,14%[46.1 µM],136
Cc1nc2ncccn2c1-c1csc(Nc2ccc(N(C)C)cc2)n1,?,?,-22%,?,-3%,-65*
COc1ccc(CNC(=O)c2csc(N3CCN(CCc4ccccc4)C3=O)n2)cc1OC,.,.,.,.,.,-86*
Cc1c(CN2CCOc3c(O)cc(-c4nc5ccccc5s4)cc3C2)cnn1C,-25%,.,.,-13%,.,.
COc1ccc(C(=O)CC(=O)c2ccccc2)cc1,i,-25%[46.1 µM],-10%,-3%,?,38
COc1ccccc1CNC(=O)c1cnc2sc(N3CCCCC3)nn2c1=O,-13%,.,.,-12%,-11%[46.1 µM],-11
CCCn1c(SCC(=O)Nc2nnc(CC)s2)nc2c1c(=O)n(C)c(=O)n2C,.,.,-16%,.,.,.
Cc1ccc(NC(=O)NCc2ccc3c(c2)CCN3C(=O)c2ccccc2)c(Cl)c1,?,.,.,?,-13%[46.1 µM],-31
CC(C)CCn1c(=O)c2sccc2n2c(CCCC(=O)NCCc3ccccc3)nnc12,-20%,.,.,-10%,-25%[46.1 µM],-13
CCN(CC)c1ccc(/C=N/NC(=O)c2nnn(-c3nonc3N)c2C(C)C)c(O)c1,2.5µM*,2.5µM*,1.1µM*,?,?,-102*
CC1Cc2ccccc2N1C(=O)CSc1nnc2c(n1)[nH]c1ccccc12 (stereo not drawn),.,-13%,-5%,-5%,-11%,-5
Cc1nc(SCC(=O)O)c2oc3ccccc3c2n1,.,10%,8%,.,-20%,14
O=C(/C=C\c1ccco1)Nc1cc([N+](=O)[O-])ccc1F,?,?,3%,?,?,-87*
Cc1ccc(NC(=O)COC(=O)c2ccccc2OCC(=O)Nc2ccc(Br)cc2)c(Br)c1,i,.,.,-8%,.,.
Cc1cccc(/C=C/C(=O)c2ccc(NC3=NCCCS3)cc2)c1,-19%,?,11µM*,?,2%,-98*
CCC(C)NC(=O)C1CCC(=O)N(c2ccc3c(c2)OCO3)C1c1ccc(OC)cc1 (stereo not drawn),-22%,.,-4%,-13%,.,-62*
O=C(Nc1cccc2ccccc12)c1ccc(F)cc1,.,.,-7%,.,.,0
Cc1ccc(-c2c(C)n3c4c(=O)n(C)c(=O)n(C)c4nc3n2-c2cccc(O)c2)cc1,-28%,10%[46.1 µM],.,-24%,?,-18
SMILES,VACV mCherry inh,MARV entry inh,HCV inh,Vaccinia Venus,Lassa entry inh,HCMV inh
CCC(=O)c1ccc(OCC(=O)Nc2cccc(S(=O)(=O)N(C)c3ccccc3)c2)cc1,.,.,11µM*,.,.,?
Cc1cc(C)c(Cn2c(C(O)c3ccccc3)nc3ccccc32)c(C)c1 (stereo not drawn),-10%,?,.,-21%,?,?
CNS(=O)(=O)c1ccc2ccccc2c1,-13%,2%[46.1 µM],13%,-8%,2%,-25
CC(=O)c1ccc(NC(=O)COc2ccccc2-c2nc(-c3ccc(C)cc3)no2)cc1,-6%,?,.,-11%,?,43
Cc1ccn2cc(-c3ccc4c(c3)NC(=O)CO4)nc2c1,.,.,1%,.,.,-84*
COc1ccc(-c2noc(N3CCC(C(=O)N(C)c4ccccc4)CC3)n2)cc1,-8%,.,11µM*,?,.,-19
COc1ccc(CNC(=O)c2cc3oc4ccccc4c3n2C)cc1OC,-6%,5µM*,.,2%,.,?
Cn1c(SC2=CS(=O)(=O)c3ccccc32)nc2ccccc21,.,?,6.3µM*,?,?,-98*
CCCCCCn1c2c(c(=N)c3c1CCC3)CCC2,.,8.2µM*,10µM*,.,3.7µM*,-104*
CC(=Nc1ccccc1)C1=C(O)C(Cc2cccc(F)c2)NC1=O (stereo not drawn),-12%,.,.,?,.,-72*
Cc1cc(OCCNCCO)cc(C)c1Cl,.,?,?,-12%,-23%,3
Cc1ccccc1CNC(=O)C1=Cc2ccccc2OC1,-4%,.,.,-8%,18%[46.1 µM],19
Cc1ccc(/C=C/c2nc3ccccc3n2S(=O)(=O)c2ccc(Br)cc2)cc1,-17%,.,.,-19%,?,-89*
Cc1cc(NC2CCCC2)n2nc(C)c(-c3ccccc3)c2n1,i,?,?,-25%,9%[46.1 µM],18
COc1ccc(-c2sc3ccc(OC)cc3c2-c2ccc(O)cc2)cc1,?,.,8.9µM*,?,.,?
O=S(=O)([N-]c1nc2ccccc2nc1-[n+]1ccccc1)c1ccc(Cl)cc1,.,0%,24%,-13%,1%,-62*
O=C(CCCc1ccccc1)c1ccc2c(c1)OCCO2,-15%,0.46µM*,-19%,-1%,?,-91*
O=C(C=Cc1ccccc1O)c1ccccc1O,-23%,?,?,-10%,-14%[46.1 µM],20
Cc1ccc2nc(/C(C#N)=C\c3ccc([N+](=O)[O-])o3)[nH]c2c1,i,18µM*,?,-11%,3.3µM*,-103*
Fc1ccccc1Cn1c(-c2ccccc2)nc2ccccc21,4%,-19%[46.1 µM],.,-7%,?,-61*
Cc1nc2ccccc2n1CC(O)COc1ccc(C(=O)O)cc1 (stereo not drawn),-3%,14%[46.1 µM],.,3%,-18%[46.1 µM],-5
Cc1ccc(C(=O)CSC2=C(C#N)C(c3ccco3)C3=C(CC(C)(C)CC3=O)N2)cc1 (stereo not drawn),?,?,?,-30%,?,-68*
CN(C)CCCNC(=S)N(CCN(C)C)Cc1cc2cc3c(cc2[nH]c1=O)OCCO3,i,?,5%,-14%,-4%[46.1 µM],17
C=CCNC(=O)[C@H]1C=C(OC)C(=O)C[C@H](c2ccccc2)[C@H]1C,.,9%[14.2 µM],.,.,.,.
